Seven molecules from PubChem BioAssay (EPA / NIEHS) can be followed below.

Holding throughout (conditions): mRNA level, 48 h; actives raise or lower the signal
Read-out in experiment [1]: Cytochrome P450 4A22 (Homo sapiens) (UniProt Q5TCH4)
In words: LTEA_HepaRG_CYP4A22: Life Technologies and Expression Analysis (LTEA) Assay for Cytochrome P450 4A22 (CYP4A22) using HepaRG (AID 2283495). In a few lines: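 Gene expression measured by qRT-PCR against three housekeeping genes (ACTB, GAPDH, POLR2A), with gain or loss fitted relative to 0.5% DMSO vehicle. HepaRG cultures received 48 h chemical treatment, top concentration 100 uM, half-log steps, duplicate wells.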

Read-out in experiment [2]: Cytochrome P450 7A1 (Homo sapiens) (UniProt P22680)
Put plainly: LTEA_HepaRG_CYP7A1: Life Technologies and Expression Analysis (LTEA) Assay for Cytochrome P450 7A1 (CYP7A1) using HepaRG (AID 2283496). In outline:
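HepaRG, 48 h exposure, 8-pt half-log series from 100 uM, 0.5% DMSO vehicle, duplicates. Readout: TaqMan qRT-PCR mRNA vs three housekeeping genes; bidirectional curve fit against DMSO baseline.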

Read-out in experiment [3]: Glutathione S-Transferase (GSTA2), GSTA2 (gene 2939)
In words: LTEA_HepaRG_GSTA2: Life Technologies and Expression Analysis (LTEA) Assay for Glutathione S-Transferase (GSTA2) using HepaRG (AID 2283497). In a few lines: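 qRT-PCR readout of GSTA2 transcript, normalized to three housekeeping genes, fitted bidirectionally against 0.5% DMSO baseline. Differentiated HepaRG cells received compound for 48 h at 8 concentrations (top 100 uM, half-log steps).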

Read-out in experiment [4]: Glutamate-cysteine ligase catalytic (GCLC), GCLC (gene 2729)
In words: LTEA_HepaRG_GCLC: Life Technologies and Expression Analysis (LTEA) Assay for Glutamate-cysteine ligase catalytic (GCLC) using HepaRG (AID 2283498). In a few lines: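 HepaRG, 48 h exposure, 8-pt half-log series from 100 uM, 0.5% DMSO vehicle; TaqMan qRT-PCR for GCLC mRNA, housekeeping-normalized; bidirectional curve fit vs DMSO baseline.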

Read-out in experiment [5]: Glutamate-cysteine ligase regulatory (GCLM), GCLM (gene 2730)
In words: LTEA_HepaRG_GCLM: Life Technologies and Expression Analysis (LTEA) Assay for Glutamate-cysteine ligase regulatory (GCLM) using HepaRG (AID 2283500). In a few lines:
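Endpoint is GCLM transcript level by qRT-PCR, normalized to three housekeeping genes, after 48 h chemical exposure of human HepaRG cells (0.5% DMSO vehicle, top 100 uM, half-log dilutions). Fitting was bidirectional relative to DMSO.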

Read-out in experiment [6]: Glutathione S-transferase M3 (GSTM3), GSTM3 (gene 2947)
Put plainly: LTEA_HepaRG_GSTM3: Life Technologies and Expression Analysis (LTEA) Assay for Glutathione S-transferase M3 (GSTM3) using HepaRG (AID 2283501). In outline: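 GSTM3 transcript levels came from Fluidigm TaqMan qRT-PCR normalized to three housekeeping genes, fitted in both directions against DMSO. HepaRG cultures received chemicals for 48 h in serum-free induction medium (0.5% DMSO), 8 half-log concentrations up to 100 uM, duplicate.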

Read-out in experiment [7]: Heat shock 70 kDa protein 1 (HSPA1A), gene 3303
Put plainly: LTEA_HepaRG_HSPA1A: Life Technologies and Expression Analysis (LTEA) Assay for Heat shock 70 kDa protein 1 (HSPA1A) using HepaRG (AID 2283502). In outline:
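Cells were plated and cultured for 48 h, then switched to serum-free induction medium. Chemicals were added at eight half-log concentrations up to 100 uM for 48 h. RNA was then isolated and HSPA1A measured by qRT-PCR with bidirectional curve fitting against DMSO.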

Read-out in experiment [8]: Hypoxia-inducible factor 1-alpha (Homo sapiens) (UniProt Q16665)
Put plainly: LTEA_HepaRG_HIF1A: Life Technologies and Expression Analysis (LTEA) Assay for Hypoxia-inducible factor 1 (HIF1A) Trancription factor using HepaRG (AID 2283503). In a few lines: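 HIF1A transcript level read by qRT-PCR (ACTB, GAPDH, POLR2A normalization) after 48 h chemical exposure of HepaRG cultures. Eight half-log concentrations, top 100 uM, 0.5% DMSO vehicle, duplicates; bidirectional curve fit against DMSO baseline.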

Read-out in experiment [9]: 3-Hydroxy-3-Methylglutaryl-CoA Synthase 2 (HMGCS2), HMGCS2 (gene 3158)
Put plainly: LTEA_HepaRG_HMGCS2: Life Technologies and Expression Analysis (LTEA) Assay for 3-Hydroxy-3-Methylglutaryl-CoA Synthase 2 (HMGCS2) using HepaRG (AID 2283504). In a few lines:
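Readout is HMGCS2 transcript by qRT-PCR, housekeeping-normalised (ACTB/GAPDH/POLR2A) and fitted bidirectionally against 0.5% DMSO. Differentiated HepaRG cells received chemicals 48 h, duplicate wells, eight half-log concentrations topping at 100 uM.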

Read-out in another experiment: HGF (gene 3082)
Put plainly: LTEA_HepaRG_HGF: Life Technologies and Expression Analysis (LTEA) Assay for Hepatocyte Growth Facto (HGF) using HepaRG (AID 2283505). In a few lines:
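HGF transcript was quantified by TaqMan qRT-PCR against three housekeeping genes after 48 h treatment of HepaRG cells. Exposure ran in duplicate over eight half-log steps topping at 100 uM in 0.5% DMSO vehicle.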

Read-out in experiment [10]: Insulin Like Growth Factor 1 (IGF1), IGF1 (gene 3479)
Put plainly: LTEA_HepaRG_IGF1: Life Technologies and Expression Analysis (LTEA) Assay for Insulin Like Growth Factor 1 (IGF1) using HepaRG (AID 2283506). In a few lines:
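Cells are thawed, plated and cultured 48 h, then exposed in duplicate to chemical (highest 100 uM, half-log steps, 0.5% DMSO) for another 48 h. Total RNA is analysed by Fluidigm qRT-PCR for IGF1 expression relative to vehicle.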

Read-out in experiment [11]: Intercellular Adhesion Molecule 1 (ICAM1), ICAM1 (gene 3383)
In words: LTEA_HepaRG_ICAM1: Life Technologies and Expression Analysis (LTEA) Assay for Intercellular Adhesion Molecule 1 (ICAM1) using HepaRG (AID 2283507). In a few lines:
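ICAM1 transcript levels measured by qRT-PCR, normalized to three housekeeping genes (ACTB, GAPDH, POLR2A), after 48 h chemical exposure of HepaRG cells. Duplicate eight-point half-log series from 100 uM in 0.5% DMSO; gain or loss fitted against vehicle.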

Read-out in experiment [12]: Insulin-like growth factor-binding protein 1 (IGFBP1), IGFBP1 (gene 3484)
In words: LTEA_HepaRG_IGFBP1: Life Technologies and Expression Analysis (LTEA) Assay for Insulin-like growth factor-binding protein 1 (IGFBP1) using HepaRG (AID 2283508). In outline:
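Read-out is qRT-PCR transcript level normalized to three housekeeping genes, fitted in both directions against 0.5% DMSO. Differentiated HepaRG cells received eight half-log concentrations (top 100 uM) in duplicate for 48 h in serum-free induction medium.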

Read-out in experiment [13]: Interleukin 6 Receptor (IL6R), IL6R (gene 3570)
Put plainly: LTEA_HepaRG_IL6R: Life Technologies and Expression Analysis (LTEA) Assay for Interleukin 6 Receptor (IL6R) using HepaRG (AID 2283510). In a few lines: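 Cells were thawed, plated and cultured 48 h, then medium was changed to serum-free induction medium. Chemicals were added in duplicate (100 uM top, half-log steps, 0.5% DMSO) for 48 h. Lysates were analyzed by qRT-PCR for IL6R expression.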

Read-out in experiment [14]: Potassium channel subfamily K member 1 (KCNK1), KCNK1 (gene 3775)
In words: LTEA_HepaRG_KCNK1: Life Technologies and Expression Analysis (LTEA) Assay for Potassium channel subfamily K member 1 (KCNK1) using HepaRG (AID 2283511). In outline:
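HepaRG, 48 h exposure, 8-pt half-log series top 100 uM, 0.5% DMSO vehicle, duplicates. Readout: KCNK1 transcript by qRT-PCR (Fluidigm array), housekeeping-normalized; bidirectional curve fit relative to DMSO baseline.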

Read-out in experiment [15]: Lipase C (LIPC), LIPC (gene 3990)
Put plainly: LTEA_HepaRG_LIPC: Life Technologies and Expression Analysis (LTEA) Assay for Lipase C (LIPC) using HepaRG (AID 2283514). In outline: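 HepaRG, 48 h exposure, 8-pt half-log series from 100 uM in 0.5% DMSO, duplicates. Readout: LIPC mRNA by Fluidigm qRT-PCR, housekeeping-normalized (ACTB/GAPDH/POLR2A). Gain or loss fitted bidirectionally against DMSO baseline.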

Structures are written as SMILES. Active and inactive are the calls of the source. How the source made its calls: active means hit-call score of the fitted dose curve at least 0.9, where 1 is the maximum; inactive means score below 0.9.

Hypoxia-inducible factor 1-alpha (Homo sapiens), sequence (Q16665 whole entry, looked up): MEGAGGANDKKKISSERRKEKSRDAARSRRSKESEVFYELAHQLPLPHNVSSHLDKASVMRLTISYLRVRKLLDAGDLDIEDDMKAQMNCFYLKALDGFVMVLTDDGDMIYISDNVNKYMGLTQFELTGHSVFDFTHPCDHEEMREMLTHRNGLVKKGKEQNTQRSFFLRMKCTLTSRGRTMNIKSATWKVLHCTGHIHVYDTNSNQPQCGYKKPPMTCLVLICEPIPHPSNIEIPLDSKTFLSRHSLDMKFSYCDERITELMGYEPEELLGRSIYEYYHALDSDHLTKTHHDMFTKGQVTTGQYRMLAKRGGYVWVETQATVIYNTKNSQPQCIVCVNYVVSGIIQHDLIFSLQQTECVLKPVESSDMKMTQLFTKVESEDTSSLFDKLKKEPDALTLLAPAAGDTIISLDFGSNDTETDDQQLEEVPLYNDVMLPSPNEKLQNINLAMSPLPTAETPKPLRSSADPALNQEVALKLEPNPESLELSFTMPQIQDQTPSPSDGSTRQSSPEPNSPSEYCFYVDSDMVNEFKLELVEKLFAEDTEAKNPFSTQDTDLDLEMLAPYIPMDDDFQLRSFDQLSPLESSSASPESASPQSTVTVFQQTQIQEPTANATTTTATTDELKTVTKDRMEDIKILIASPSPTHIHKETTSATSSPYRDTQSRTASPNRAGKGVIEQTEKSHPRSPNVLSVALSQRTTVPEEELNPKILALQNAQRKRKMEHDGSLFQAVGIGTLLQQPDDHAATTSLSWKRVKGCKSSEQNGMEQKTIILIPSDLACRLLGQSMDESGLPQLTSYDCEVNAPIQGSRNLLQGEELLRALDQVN

As to `CCc1nn(C2CCCCC2)c2cc(C3(C#N)CCC(C(=O)O)CC3)ccc12` (configuration not stated), the AC50 in experiment [1] is 56.7 µM (active); in [2], 63.3 µM (active); in [3], 77.1 µM (active); in experiment [4] it was 83.6 µM (active); in experiment [5], 50 µM (active); in experiment [7], 12.2 µM (active). The AC50 in [9] is 81.8 µM (active); in [10], 57.3 µM (active); in experiment [11], 28.7 µM (active); in experiment [12], 75.7 µM (active); in [14], 13.1 µM (active); in experiment [15], 78.9 µM (active). For the same molecule, the molecule was called inactive (in experiment [6]; in experiment [8]; with HGF (gene 3082); in experiment [13]).

As for `CCCCCCCCCCCCN1CCCC1=O`, the outcome in experiment [1], in experiment [2], in experiment [3], in [4], in experiment [5] and in [6] was inactive. Also, the molecule was classed as inactive (in experiment [7]; in experiment [8]; in experiment [9]; with HGF (gene 3082); in experiment [10]; in experiment [11]). In addition, the outcome in [12], in [13], in [14] and in [15] was inactive.

Consider `CCCOC(=O)c1ccc(O)cc1`, for which the molecule was called inactive in [1], in [2], in experiment [3], in experiment [4], in experiment [5] and in experiment [6]. Further, the result (in experiment [7]; in experiment [8]; in experiment [9]; with HGF (gene 3082); in experiment [10]; in experiment [11]) was inactive. The result in [12], in experiment [13], in experiment [14] and in experiment [15] was inactive.

`N#C[C@@H]1CC(F)(F)CN1C(=O)CNC1CC2CCC(C1)N2c1ncccn1` (some centres not stated): the molecule was called inactive in [1], in [2], in experiment [3], in [4], in [5] and in [6]. For the same molecule, the call (in experiment [7]; in [8]; in [9]; with HGF (gene 3082); in experiment [10]; in experiment [11]) was inactive. The molecule was classed as inactive in [12], in experiment [13], in [14] and in [15].

For `COCC(C)O` (configuration not stated), the call in [1], in experiment [2], in experiment [3], in experiment [4], in experiment [5] and in experiment [6] was inactive. Besides, the result (in experiment [7]; in experiment [8]; in [9]; with HGF (gene 3082); in [10]; in [11]) was inactive. The outcome in experiment [12], in experiment [13], in experiment [14] and in experiment [15] was inactive.

With `ClC1=C(Cl)C(Cl)(Cl)C(Cl)=C1Cl`, the result in experiment [1], in [2], in experiment [3], in experiment [4], in experiment [5] and in experiment [6] was inactive. Moreover, the outcome (in [7]; in experiment [8]; in experiment [9]; in the experiment with HGF (gene 3082); in experiment [10]; in experiment [11]) was inactive. Moreover, the outcome in [12], in [13], in experiment [14] and in experiment [15] was inactive.

In the case of `CC(C)(C)c1cc(C(C)(C)C)c(O)c(C(C)(C)C)c1`, the result in experiment [1], in [3], in [4], in experiment [5], in [6] and in [7] was inactive. The outcome (in [8]; with HGF (gene 3082); in experiment [10]; in experiment [11]; in [12]; in [13]) was inactive. The molecule was classed as inactive in [14] and in experiment [15]. The results for the AC50 in experiment [2] and in experiment [9] were 16.6 µM (active) and 21 µM (active), respectively.

By AC50 is commonly meant the concentration giving half of the maximal activity seen.
